High-throughput results from PubChem.
Compounds with a hit are over-represented: about 7.3% of the library has one in this group of screens.
VACV mCherry inh: vaccinia inhibition (mCherry reporter) | Vaccinia virus mCherry reporter infection, fluorescence | Potency, µM (top dose mostly 36.5 µM), inactives show at the top dose activity change, negative = inhibition, usual class: inhibitors | hit rate 0.63% among 310,000; calls by dose curve; tested in A549 cells; also: potency is read from the fitted curve at half-maximal effect; nearly all actives have a fitted effect of over 35% in size
HCV inhibitor: HCV inhibition | Potency, µM (titrated, usually from 41.8 µM), for the others: at the top dose activity change, negative = inhibition, most hits filed as inhibitors | Huh7.5.1 HCVcc-Cre infection, luciferase reporter, 44 h | AID 651820 | hit rate 3.4% among 340,000; active = well fitted inhibition curve with a large enough effect; inconclusive = small, poorly fitted or top-dose-only effect, or another doubt; inactive = no such curve, though single readings can be large or run the other way; also: potency is read from the fitted curve at half-maximal effect
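Cells (1,000/well) were plated 4 h before compound, then infected with HCVcc-Cre virus (~0.5 moi). After 44 h further culture, infection was read as luciferase luminescence following a 15 min substrate incubation at room temperature.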
HCMV antiviral: inhibitors of human cytomegalovirus | HFF cells, HCMV-luciferase reporter, 72 h; hits give low values | activity change, negative = inhibition, % at 57.5 µM | hit rate 4.5% among 410,000 | AID 1259415; in the data active = activity change below about -60%; inconclusive = no clear call, values can overlap the other calls; inactive = above about -39%
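Screen run at 2 compound doses on HFFs infected with reporter HCMV, MOI 1 PFU/cell. Luciferase activity from cell lysates at 72 h post infection gave inhibition relative to buffer-only and Salinomycin wells.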
FMDV antiviral: antivirals against foot and mouth disease virus | AID 1159524 | FMDV antiviral cell-based qHTS | hit rate 1.2% among 410,000 | Potency, µM (top dose mostly 57.9 µM), without a hit: at the top dose activity change, negative = inhibition, usual class: inhibitors; calls by dose curve; tested in HEK293T cells; also: read-out not given here; potency is read from the fitted curve at half-maximal effect; nearly all actives have a fitted effect of over 45% in size
VACV Venus inh: vaccinia inhibition (Venus reporter). Vaccinia virus Venus reporter expression, fluorescence. Potency, µM (top dose mostly 36.5 µM), for the others: top-dose activity change, negative = inhibition, hits mostly inhibitors. hit rate 0.46% among 330,000. AID 720580; calls by dose curve; tested in A549 cells; also: potency is read from the fitted curve at half-maximal effect; nearly all actives have a fitted effect of over 30% in size
An asterisk follows results filed as active; i = inactive; ? = inconclusive; · = no result given; [ ] = dose if it differs, or a comment. % is scaled to controls: 0 for no effect and ±100 for the full control effect.

SMILES	VACV mCherry inh	HCV inhibitor	HCMV antiviral	FMDV antiviral	VACV Venus inh
Cc1ccnc(NC(c2cccc(O)c2)c2ccc3ccc(C)nc3c2O)c1 (configuration not stated)	-15%	·	9	-17%	-7%
CCC(C)NCCOCCOc1ccc(Cl)c(C)c1C (configuration not stated)	-13%	10µM*	-83*	?	?
CCOC(=O)C1CCCN(C(=O)COc2ccc(C(=O)c3ccc(F)cc3)cc2)C1 (configuration not stated)	·	13µM*	-27	?	·
O=C(Nc1cccc(Cl)c1)OCc1cn(-c2ccc(Cl)cc2)nn1	·	13%	-8	20%	·
COc1cccc(N2CCN(C(=O)c3cnn(-c4ccc(C)cc4C)c3C3CCN(C(=O)OC(C)(C)C)CC3)CC2)c1	-27%	·	22	?	-18%
COc1ccc2c(c1)CC(NC(=O)Nc1ccc(NC(C)=O)cc1)CO2 (configuration not stated)	-23%	·	5	-16%	-15%
Cc1cccc2c1-c1sc(C(=O)N(C)c3cccc(C(F)(F)F)c3)cc1CO2	-21%	·	-19	0%	-14%
COc1ccc(C(C)=O)cc1COC(=O)c1cccnc1Cl	-6%	11µM*	-9	-8%	-5%
O=C(N/N=C/c1cc(Cl)ccc1O)C(=O)Nc1ccccc1OC(F)(F)C(F)F	14µM*	?	-88*	-25%	?
COc1ccc(NC(=O)C(=O)NCC2CCCN2S(=O)(=O)c2ccc(C)cc2)cc1 (configuration not stated)	?	?	-85*	-23%	-25%
C#CCN(C[C@@H]1[C@@H](OC(=O)Nc2cccs2)[C@@H](OC(=O)Nc2cccs2)C[C@H](C(=O)OC)[C@@H]1C(=O)OC)S(=O)(=O)c1ccc(C)cc1	·	·	-8	·	·
CCCN(CCC)c1nc(Cl)nc(NCCN2CCOCC2)n1	i	14µM*	-14	?	-14%
CC(=O)c1ccc(F)c(-c2cc(C)cc3c2OC(CNC(=O)Cc2ccc4c(c2)OCO4)C3)c1 (configuration not stated)	-7%	·	·	-8%	-7%
CN(C)c1ccc(/C=C(/C(=O)c2ccc(Cl)cc2Cl)n2cncn2)cc1	?	?	-37	?	7%
O=C(Cn1ncc2c3ccccc3n(Cc3cccc(Cl)c3)c2c1=O)Nc1ccc(F)cc1F	-22%	·	3	0%	-22%
Cc1ccccc1N1CC(C(=O)O)CC1=O (configuration not stated)	-20%	?	-85*	24%	-5%
CCc1ccc(C(O)c2ncc(-c3ccccc3Cl)[nH]2)cc1 (configuration not stated)	20%	·	-96*	63%	-4%
CC(=O)NC(CC(=O)NC(C)c1ccc(Cl)cc1Cl)c1ccccc1 (configuration not stated)	i	10%	-13	4%	-8%
CNS(=O)(=O)c1cc(-c2nnc(Nc3cc(C)ccc3C)c3ccccc23)ccc1C	-22%	·	-78*	9%	-14%
O=C(O)c1cccnc1Nc1cccc(C(F)(F)F)c1	-2%	1%[8.37 µM]	45	-20%	?
C=CCNC(=S)NNC(=O)C(CC(C)C)CC(C)O (configuration not stated)	-6%	1%	-4	1%	-1%
C=CCc1cccc(/C=N/NC(=O)CNc2ccccc2OC)c1O	·	?	-98*	-26%	·
CN(C)c1ccc(C(=C2C=CC(=[N+](C)C)C=C2)c2c(O)c(S(=O)(=O)[O-])cc3cc(S(=O)(=O)O)ccc23)cc1	?	·	·	·	-11%
CC(=O)c1c(C)[nH]c(C(=O)OCc2csc(CC(=O)Nc3ccccc3C)n2)c1C	·	4.5µM*	25	20µM*	·
Cc1ccc(NC(=O)COC(=O)C2CCN(c3ccc(C(F)(F)F)cn3)CC2)cc1	·	3%	-73*	-2%	·
SMILES	VACV mCherry inh	HCV inhibitor	HCMV antiviral	FMDV antiviral	VACV Venus inh
COc1ccc2[nH]c3c(N4CC(C)OC(C)C4)ncnc3c2c1 (configuration not stated)	·	-22%	?	-19%	·
COc1ccc(-n2c(-c3ccccc3Br)nc3ccccc3c2=O)cc1	i	-16%	-63*	-5%	-8%
CN(NC(=O)c1ccc(Cl)cc1)c1nc(-c2ccccc2)nnc1C(F)(F)F	-8%	-26%	-105*	32µM*	-12%
O=C(Cn1c(=O)c(CNc2ccccc2)cc2cc3c(cc21)OCCO3)Nc1ccccc1Cl	3%	·	36	20%	-2%
O=C(Nc1ccccc1F)C(=Cc1sc(N2CCOCC2)nc1-c1ccccc1)C(=O)Nc1ccccc1F	i	-8%	-70*	0%	0%
O=C(Nc1ccc(Oc2ccccc2)cc1)c1ccc2sc([C@H]3C[C@H](O)[C@@H](CO)O3)nc2c1	?	·	-100*	16µM*	?
O=S(=O)(C/C(=C/CO)S(=O)(=O)c1ccccc1)c1ccccc1	·	10µM*	-106*	7.9µM*	·
Cc1cc(-c2ccc(S(=O)(=O)N(C)c3ccc(C)c(C)c3)s2)on1	·	11µM*	-4	?	·
O=C(Nc1ccc(F)c(Cl)c1)c1ccc2sc([C@H]3C[C@H](O)[C@@H](CO)O3)nc2c1	-12%	·	?	-23%	-8%
Cc1cc(=O)c(C(=O)NCCc2ccccn2)c2n1-c1ccccc1SC(c1cccs1)C2 (configuration not stated)	-1%	·	·	0%	14%
COc1ccc(NC(=O)c2ccco2)cc1S(=O)(=O)N1CCOCC1	-12%	-2%	4	-7%	-10%
COCc1cc(=O)n2[nH]c(C)c(-c3ccc(Cl)cc3)c2n1	10µM*	·	-14	?	?
O=[N+]([O-])c1ccc(-c2cc3ccccc3[nH]2)cc1	6%	·	·	·	-8%
CCc1ccccc1N1C(=O)CN(Cc2cc(OC)c(OC)c(OC)c2)C1=S	-4%	32µM*	-15	-29%	2%
O=C(c1ccc(N2CCN(C3CC(=O)N(Cc4cccs4)C3=O)CC2)cc1)c1cccnc1 (configuration not stated)	-3%	13µM*	-39	?	-20%
O=C1c2ccccc2NC(c2ccc(-c3ccc(F)cc3)o2)N1O (configuration not stated)	·	·	-23	7%	·
CC(=O)NC(NC(C)=O)c1cccc(OCc2ccccc2)c1	i	4%	-68*	-15%	-1%
COc1cccc(-c2cc3c(Nc4cc(OC)c(OC)c(OC)c4)nccc3[nH]2)c1	·	·	-34	·	·
O=C(CCCC(=O)N(c1ccc2c(c1)OCCO2)C(C(=O)NC1CCCCC1)c1ccc(F)cc1)Nc1ccccn1 (configuration not stated)	-18%	-5%	-68*	·	-23%
CN(C(=O)Cn1nc(Cc2cccnc2)c2ccccc2c1=O)c1cccc(C(F)(F)F)c1	-19%	·	?	-19%	-13%
COc1cc(CNC(C)(C)C)cc(Br)c1OCc1cccs1	i	20µM*	?	0%	-19%
Cc1cccc(N(C)C(=S)Oc2ccc3ccccc3c2)c1	-20%	3%[8.37 µM]	-61*	-23%	-17%
CC(C)NS(=O)(=O)c1ccc(OCC(=O)N2CCCC2)c(Cl)c1	-4%	-10%	-10	34%	-10%
Cc1cc(C(=O)CSc2nnc(N)s2)c(C)n1CCc1ccc(Cl)cc1	·	?	-27	?	·
COc1ccc(C(=O)NCc2c(C)nn(Cc3ccccc3)c2C)cc1S(=O)(=O)N1CCOCC1	·	?	-101*	-14%	·
CCNc1nc(SCCOc2ccc(C)cc2)nc(N(C)C)n1	·	11µM*	-28	1%	·
Cc1ccc(/C=N/Nc2cccc(C(=O)O)c2)s1	i	13%	119	3.5µM*	-10%
